ADAM17 inh: inhibits human ADAM17 | P78536 | recombinant ADAM17, EDANS/DABCYL FRET peptide cleavage | inhibition, % at 6.95 µM | 370,000 tested, 0.83% active;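 active = inhibition above the mean of compounds lying between control limits plus 3 SD, set per campaign, cut at about 8.5% in these data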;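 note: 0% = DMSO-only wells as the low control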
proKLK7 act: proKLK7 (human) activation, primary screen | purified proKLK7, EDANS-DABCYL substrate fluorescence; 100% is mature enzyme control, 0% vehicle | activation, % at 7 µM | 370,000 tested, 0.9% active;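 active = activation above the mean of all tested compounds plus 3 SD, computed per campaign excluding outliers beyond control limits, cut at about 13% in these data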
V-ATPase pH: regulators of yeast V-ATPase proton transport; AID 504577; S. cerevisiae, pHLuorin cytosolic pH fluorescence; response, % at 10 µM; 350,000 tested, 0.37% active; in the data active = response mostly above about 7.3%, no sharp cut-off; inactive = mostly below about 5.4%; note: actives read high
ADAM10 inh: ADAM10 inhibition, QFRET primary screen | AID 720582 | 370,000 tested, 0.62% active | recombinant ADAM10, EDANS/DABCYL FRET peptide cleavage, 3 h | inhibition, % at 7 µM;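 active = inhibition above a per-campaign cutoff equal to the mean of compounds falling between control-based bounds plus 3 SD, cut at about 20% in these data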;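 note: 0% = DMSO wells while the 100% control is not disclosed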
Target sequence (O14672 214-748 limits assumed): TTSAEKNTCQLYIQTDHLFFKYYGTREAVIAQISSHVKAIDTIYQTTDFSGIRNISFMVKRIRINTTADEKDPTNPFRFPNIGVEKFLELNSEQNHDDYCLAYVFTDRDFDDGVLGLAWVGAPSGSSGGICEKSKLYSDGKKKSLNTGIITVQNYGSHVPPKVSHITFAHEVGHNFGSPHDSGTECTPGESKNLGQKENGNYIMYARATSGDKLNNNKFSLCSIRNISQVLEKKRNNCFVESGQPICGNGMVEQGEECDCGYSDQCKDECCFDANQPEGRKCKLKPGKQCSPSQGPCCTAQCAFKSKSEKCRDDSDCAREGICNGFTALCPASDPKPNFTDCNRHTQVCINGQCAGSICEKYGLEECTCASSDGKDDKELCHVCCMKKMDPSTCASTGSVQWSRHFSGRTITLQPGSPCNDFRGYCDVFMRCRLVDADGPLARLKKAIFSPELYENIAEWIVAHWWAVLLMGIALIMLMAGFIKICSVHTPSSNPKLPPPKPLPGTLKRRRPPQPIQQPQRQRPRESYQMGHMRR
ADAM10 counter: counter-screen for ADAM17 exosite inhibitors: inhibitors of human ADAM10 | recombinant ADAM10, EDANS/DABCYL FRET peptide cleavage, 3 h | 2,900 tested, 47% active | AID 743256 | inhibition, % at 6.95 µM | shares compounds with ADAM17 inh;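 active = mean inhibition over the triplicate runs exceeds the activity threshold set in the earlier primary screen, cut at about 20% in these data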;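 note: 0% = DMSO wells and 100% = marimastat wells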
ADAM17 confirm: confirmation of inhibitors of human ADAM17. shares compounds with ADAM17 inh. recombinant ADAM17, EDANS/DABCYL QFRET peptide cleavage. inhibition, % at 6.95 µM. 2,900 tested, 65% active. AID 743257;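 active = mean inhibition across replicates above the hit cutoff set in the primary screen, cut at about 8.5% in these data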;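 note: 0% = DMSO wells and 100% = marimastat wells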
Active calls of the source: *; · = no result given. Compounds with a hit are over-represented: about 2.3% of the library has one in this group of screens.

SMILES	ADAM17 inh	proKLK7 act	V-ATPase pH	ADAM10 inh	ADAM10 counter	ADAM17 confirm
Cc1ccc(C(C)C)cc1-n1nnc(-c2cccc(Cc3ccc4ccccc4c3)c2)c1C(C)O (stereo not given)	18*	0	0	16	31*	18*
CC(C)(C)OC(=O)NCCCC[C@H](NC(=O)c1nc[nH]c1C(=O)NCc1ccccc1)C(=O)OC(C)(C)C	9.2*	0	-4	17	35*	20*
Cc1cc(OCC(=O)OCC(=O)NCc2ccc3c(c2)OCO3)ccc1Cl	11*	0	0	-5	9	9.1*
NC(=O)[C@H]1CC2(CC(c3cccc(NC(=O)COc4ccc(Cl)cc4)c3)=NO2)CN1C(=O)CC(c1ccccc1)c1ccccc1 (stereo not given in full)	18*	0	-2	35*	37*	21*
C[C@@H]1ON(C)[C@H]2C[C@H]3c4[nH]c5c(-c6ccc(C(F)(F)F)cc6)cccc5c4CCN3C(=O)[C@@H]12	-4	0	·	-41	·	·
CC(C)C(=O)Nc1ccc(C=C2C=Cc3ccccc32)cc1	5	0	·	6	·	·
COc1ccc(NC(=O)c2cc(-c3cc(Cl)ccc3C)n[nH]2)c(OC)c1	9.9*	-1	·	16	23*	11*
COc1cc2oc(=O)ccc2c(OC)c1CC(O)C(C)(C)O (stereo not given)	-27	2	0	-118	·	·
COc1ccccc1NC(=O)c1ccc(NC(=O)COC(=O)CCC2CCCC2)cc1	9.4*	0	2	13	27*	15*
O=C(NCCc1ccccc1)OCc1cn(-c2cccc(Cl)c2)nn1	-4	0	·	3	·	·
CCCCCC(=O)N1CC2(CC(c3cccc(NC(=O)CC(c4ccccc4)c4ccccc4)c3)=NO2)C[C@@H]1C(N)=O (stereo not given in full)	9.6*	1	2	15	29*	18*
CCN1CCN(CCCNC(=O)c2cc3cc4ccc(OC)cc4nc3o2)CC1	·	·	-1	·	·	·
COc1ccc(Cn2cc(F)c(=O)n(CCC(C)C)c2=O)cc1[N+](=O)[O-]	9.8*	0	-1	16	-4	0
Cc1[nH]c2ccccc2c1C(=O)CSC(=S)N1CCCCC1	11*	0	2	17	12	8
COC(=O)C1=C(C)N(Cc2ccc(Br)cc2)C(=S)NC1c1ccc(F)cc1 (stereo not given)	9.3*	0	·	10	19	12*
CC(=O)Nc1ccc(NC(=O)COc2ccc(-c3ccc(C#N)cc3)cc2)cc1	-5	-1	-6	-7	·	·
CCCCOCCCNC(=O)C[C@H]1C[C@@]2(C(=O)OC)C(=C[C@H](C(C)C)O[C@@H]2C2CC2)N(Cc2cccc3ccccc23)C1=O	6	1	·	18	·	·
CC(=O)c1cccc(NC(=O)C2Cc3c(-c4cccc(C(C)=O)c4)ccnc3O2)c1 (stereo not given)	6	-1	·	5	·	·
Clc1cccc(COn2c(-c3ccc(Cl)cc3Cl)nc3ncccc32)c1	11*	1	-1	4	-13	4
O=C(/C=C(\Nc1cccc(OC(F)F)c1)c1ccccc1)c1ccccc1	-4	0	·	-9	·	·
COC(=O)[C@]12C[C@H](CC(=O)NCc3cccc4ccccc34)C(=O)N(Cc3ccccc3)C1=C[C@H](C(C)C)O[C@@H]2C1CC1	2	0	·	7	·	·
CCOC(=O)c1c(C)[nH]c(C)c1C(=O)CSc1nc2ccccc2c(=O)n1-c1ccc(Cl)cc1	11*	-1	-2	15	28*	19*
CCCCC(=O)NC(c1ccccc1OC)c1ccc2cccnc2c1O (stereo not given)	9.0*	0	-9	18	16	7
C=CCN1[C@@H](CC(C)C)COc2cc(F)ccc2S1(=O)=O	-4	0	·	-1	·	·
CNS(=O)(=O)c1cccc(C(=O)OCC(=O)NC2CCCC2)c1	8.9*	0	-2	11	7	4
SMILES	ADAM17 inh	proKLK7 act	V-ATPase pH	ADAM10 inh	ADAM10 counter	ADAM17 confirm
O=S(=O)(Nc1ccc(O)c(Sc2nc3ccccc3s2)c1)c1cccc2ccccc12	9.0*	0	-2	18	42*	22*
CC(C)C[C@H](NC(=O)N1CCOCC1)C(=O)N1CCC[C@H]1C(=O)NCc1ccccc1	-1	0	·	-13	·	·
C=CCC[C@H](Cc1ccc(F)cc1)C(=O)O[C@H](CNC(=O)[C@@H](CC=C)CC(=O)N(CCO)Cc1ccccc1)c1ccccc1	11*	1	-2	14	45*	22*
C=CC[C@H]1CC(C)=C[C@H](CC=C)N1C(=O)c1cc(COc2ccccc2SC)on1	9.4*	0	0	13	29*	14*
Cc1cc(SCC(=O)c2ccc(O)c(O)c2)n2nc(C)c(-c3ccccc3)c2n1	9.9*	0	1	18	14	14*
CC(C)CNC(=O)OCc1cn(Cc2cccc(F)c2)nn1	-1	0	·	-5	·	·
Cc1cc(-c2csc(NC(=O)c3cc4ccccc4o3)n2)c(C)n1C	11*	-1	-1	14	16	7
CC(C)CCN(C)C1CCN(C(=O)NCc2ccccc2)CC1	9	-1	·	14	·	·
CCn1nc(C)c(C(=O)Nc2cc(Oc3ccc(Cl)cc3)cc([N+](=O)[O-])c2)c1C	13*	0	-1	15	39*	18*
CCOc1ccc(CCN2C(=S)N([C@@H](Cc3ccc(O)cc3)CN3CCCC3CN3C(=S)NC[C@@H]3Cc3ccc(O)cc3)C[C@@H]2CC(C)C)cc1 (stereo not given in full)	8.9*	0	1	9	26*	16*
O=C(CC1SC(=Nc2ccccc2)N(CCc2ccccn2)C1=O)Nc1ccc(F)cc1 (stereo not given)	0	1	-1	7	·	·
COC(=O)[C@H](CC(C)C)NCc1cccc(CN[C@@H](CC(C)C)C(=O)OC)c1	8.9*	-1	-3	7	7	3
Cc1nnc(N(C)C(=O)c2cccnc2)s1	-4	-1	-7	4	·	·
Cc1ccc(NC(=S)NNC(=O)c2c([N+](=O)[O-])c(C)nn2C)cc1	12*	0	0	7	25*	12*
CCc1ccc2c(CN3CCc4ccccc43)cc(=O)oc2c1	-2	0	0	3	·	·
CCN(Cc1ccccc1)CC(O)COC(c1ccc(OC)cc1)c1ccc(OC)cc1 (stereo not given)	11*	0	2	4	3	8
CCCCNC(=O)Cn1c(=O)oc2cc(S(=O)(=O)N3CC(C)CC(C)C3)ccc21 (stereo not given)	-4	0	1	-4	·	·
COc1ccc(OC)c(CN2C(=O)CSCC2(C)c2nnnn2C2CCCC2)c1 (stereo not given)	-2	0	·	1	·	·
O=C(Nc1nc2ncccn2c1-c1ccc(F)c(F)c1)c1ccc(F)cc1	-81	10	·	-260	·	·
Cc1ccc(Nc2nc3ccccc3s2)c(C)c1	9.0*	0	0	14	26*	17*

High-throughput results from PubChem BioAssay.
